In PubChem BioAssay (Tox21):
Inconclusive results are not listed. Active and inactive are the calls of the source. Unless noted, calls follow the shape of the dose curve; as a rule, active = well fitted curve in the direction sought with a large enough effect in the repeat runs; inconclusive = weak or mixed curves; inactive = no such curve, though single readings can be large; an effect the other way counts as inactive or inconclusive.

Key:
[1] = qHTS assay to identify small molecule antagonists of the estrogen related receptor (ERR) signaling pathway - cell viability counter screen (AID 1224818); also: series mostly up to about 46 µM
Procedure, shortened: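 ERR cells, 2,000 per well, compound added after 6 h and incubated 17.5 h at 37 C. Viability read by CellTiter-Fluor fluorescence after a further 30 min at 37 C.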

[2] = qHTS assay to identify small molecule antagonists of the estrogen related receptor signaling pathway with the pleiotropic PPARgamma coactivator (PGC) cell viability counter screen (AID 1224822; also: series mostly up to about 46 µM)
Procedure, shortened: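 PGC/ERR cells rested 6 h, then compound-treated 17.5 h at 37 C. CellTiter-Fluor added for 30 min at 37 C, viability measured by fluorescence intensity.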

[3] = qHTS assay to identify small molecule agonists of the estrogen related receptor (ERR) signaling pathway (AID 1224820)
Procedure, shortened: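 Quantitative HTS of the LOPAC library used NTP ERR reporter cells treated 18 h at 37 C. Signal is luminescence after One-Glo addition and a 30 min room-temperature incubation.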

[4] = system: estrogen-related receptor alpha (ERRalpha) with PGC-1alpha coactivator, human; assay: qHTS assay to identify small molecule antagonists of the estrogen related receptor signaling pathway with the pleiotropic PPARgamma coactivator (PGC) (AID 1224821; calls by dose curve;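 also: series mostly up to about 46 µM; lower luminescence signal means antagonism of PGC/ERR signalling; nearly all actives have a fitted effect of over 50% in size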)
Procedure, shortened: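 Quantitative HTS for antagonism: PGC/ERR cells received compounds after 6 h attachment and were incubated 18 h at 37 C, with luminescence (One-Glo) as the endpoint.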

[5] = qHTS assay to identify small molecule agonists of the estrogen related receptor signaling pathway with the pleiotropic PPARgamma coactivator (PGC) (AID 1224823)
Procedure, shortened: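 Cell-based luciferase assay in the NTP-supplied PGC/ERR line, 2,000 cells/well; 18 h compound exposure at 37 C, luminescence after One-Glo.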

[6] = qHTS assay to identify small molecule antagonists of the estrogen related receptor (ERR) signaling pathway (AID 1224819;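 also: luminescence from an ERR-driven luciferase reporter measured with One-Glo reagent; series mostly up to about 46 µM; nearly all actives have a fitted effect of over 50% in size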)
Procedure, shortened: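 ERR reporter cell line (NTP) plated at 2,000 cells/well, settled 6 h at 37C/5% CO2, then exposed to LOPAC compounds for 18 h at 37C. One-Glo luciferase luminescence read after 30 min at room temperature.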

Measured: Potency

O=C(NC1CN2CCC1CC2)c1cc2ccoc2cn1 (stereo not drawn)
inactive: [1] | [2]

C[N+]1(C)C2CCC1CC(OC(=O)C(CO)c1ccccc1)C2 (stereo not drawn)
inactive: [1] | [2]

NC(=O)c1ccc(OCC(O)CN2CC=C(c3ccc(F)cc3)CC2)cc1 (stereo not drawn)
not listed: [6]
inactive: all other assays above

O=C1CC[C@@]2(O)C3Cc4ccc(O)c5c4C2(CCN3CC2CC2)[C@H]1O5 (stereo partly drawn)
inactive: [1] | [2]

NNC(=O)c1ccc(O)cc1
not listed: [3]
inactive: all other assays above

C[N+]1(C)CCOC(O)(c2ccc(-c3ccc(C4(O)C[N+](C)(C)CCO4)cc3)cc2)C1 (stereo not drawn)
not listed: [3]
inactive: all other assays above

CN1CCc2cc(O)cc3c2[C@H]1Cc1ccc(O)c(O)c1-3
inactive: [1] | [3] | [4] | [5]

CN1CCC[C@@H]1Cc1c[nH]c2ccc(Nc3ncccc3[N+](=O)[O-])cc12
inactive: [6] | [3] | [4] | [5]

CN1CC[C@@]2(C)c3cc(OC(=O)Nc4ccccc4)ccc3N(C)[C@@H]12
inactive: [1] | [6] | [4] | [5]

O=[N+]([O-])c1cc(O)c(O)c([N+](=O)[O-])c1
not listed: [1]
inactive: all other assays above
